From the supplement of paper PMC11732987, “Enantioselective OTUD7B fragment discovery through chemoproteomics screening and high-throughput optimisation” (Communications Chemistry, 2025)

Experiments:
Assay in all cases: log2 ratio of Biotin-Ahx-Ub-VS probe labelling (fragment/DMSO); higher = less target engagement (more negative = stronger competition), active = hit call of the paper (q ≤ 0.05, log2 ratio ≤ -1)
Conditions in all cases: compound concentration: 200 uM; treatment time: 3 h
OTUD6B = molecular target: T1, OTUD6B (UniProt Q8N6M0)
T1 sequence (whole entry): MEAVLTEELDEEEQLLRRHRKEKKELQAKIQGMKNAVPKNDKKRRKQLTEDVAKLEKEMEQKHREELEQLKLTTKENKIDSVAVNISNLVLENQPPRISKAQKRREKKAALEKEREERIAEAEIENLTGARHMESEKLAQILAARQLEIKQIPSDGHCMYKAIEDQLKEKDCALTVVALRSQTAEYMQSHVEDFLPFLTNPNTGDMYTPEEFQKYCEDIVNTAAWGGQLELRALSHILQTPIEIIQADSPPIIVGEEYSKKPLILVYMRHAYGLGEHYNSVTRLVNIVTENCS
Method in brief: (§1)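 Global-median-normalised Spectronaut label-free quantities were compared by unpaired t-test, and values are average log2 ratios of fragment over vehicle. Only proteins with ≥2 unique peptides were used. HEK293T lysate (495 µg per sample) was treated in triplicate with fragment at 200 µM or vehicle for 3 h and then with Biotin-Ahx-Ub-VS at 0.5 µM final for 1 h. Labelled DUBs were then NeutrAvidin-enriched, digested with LysC and trypsin, and run by diaPASEF LC-MS/MS.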

OTUD7B = molecular target: T2, OTUD7B (UniProt Q6GQQ9)
T2 sequence (whole entry): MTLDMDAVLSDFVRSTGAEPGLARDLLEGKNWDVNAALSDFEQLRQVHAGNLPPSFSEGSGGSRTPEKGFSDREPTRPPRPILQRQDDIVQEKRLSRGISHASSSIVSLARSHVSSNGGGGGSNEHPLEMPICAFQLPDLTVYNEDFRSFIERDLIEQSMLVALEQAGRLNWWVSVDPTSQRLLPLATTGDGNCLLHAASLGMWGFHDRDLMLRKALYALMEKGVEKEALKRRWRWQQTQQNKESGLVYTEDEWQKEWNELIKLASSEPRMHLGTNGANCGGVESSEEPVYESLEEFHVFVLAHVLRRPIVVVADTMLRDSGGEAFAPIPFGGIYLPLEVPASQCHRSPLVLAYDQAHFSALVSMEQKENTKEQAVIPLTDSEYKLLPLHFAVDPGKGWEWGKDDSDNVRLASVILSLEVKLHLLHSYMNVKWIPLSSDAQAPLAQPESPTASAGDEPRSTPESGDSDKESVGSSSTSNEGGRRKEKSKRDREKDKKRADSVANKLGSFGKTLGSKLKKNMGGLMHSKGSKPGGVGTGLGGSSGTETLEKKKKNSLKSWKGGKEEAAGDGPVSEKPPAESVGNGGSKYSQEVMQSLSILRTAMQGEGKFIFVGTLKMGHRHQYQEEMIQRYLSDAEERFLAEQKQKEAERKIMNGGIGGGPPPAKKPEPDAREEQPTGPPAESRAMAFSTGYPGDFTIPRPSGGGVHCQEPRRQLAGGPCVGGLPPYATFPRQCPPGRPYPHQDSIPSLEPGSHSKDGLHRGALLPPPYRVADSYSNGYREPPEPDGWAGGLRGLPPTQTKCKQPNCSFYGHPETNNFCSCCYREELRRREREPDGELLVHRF
Method in brief: as §1

PRPF8 = PRPF8 (UniProt Q6P2Q9)
Method in brief: as §1

PSMD7 = molecular target: T3, PSMD7 (UniProt P51665)
T3 sequence (whole entry): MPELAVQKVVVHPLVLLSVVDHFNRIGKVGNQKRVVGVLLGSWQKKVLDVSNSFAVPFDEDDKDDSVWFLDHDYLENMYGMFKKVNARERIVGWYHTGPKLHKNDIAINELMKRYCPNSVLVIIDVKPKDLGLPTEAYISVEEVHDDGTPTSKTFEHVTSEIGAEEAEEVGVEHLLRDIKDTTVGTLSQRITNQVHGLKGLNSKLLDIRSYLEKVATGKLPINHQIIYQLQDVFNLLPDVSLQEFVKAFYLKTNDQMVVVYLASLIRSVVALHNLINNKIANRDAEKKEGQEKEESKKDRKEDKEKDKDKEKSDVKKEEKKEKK
Method in brief: as §1

UCHL1 = UCHL1 (UniProt P09936)
Method in brief: as §1

UCHL3 = molecular target: T4, UCHL3 (UniProt P15374)
T4 sequence (whole entry): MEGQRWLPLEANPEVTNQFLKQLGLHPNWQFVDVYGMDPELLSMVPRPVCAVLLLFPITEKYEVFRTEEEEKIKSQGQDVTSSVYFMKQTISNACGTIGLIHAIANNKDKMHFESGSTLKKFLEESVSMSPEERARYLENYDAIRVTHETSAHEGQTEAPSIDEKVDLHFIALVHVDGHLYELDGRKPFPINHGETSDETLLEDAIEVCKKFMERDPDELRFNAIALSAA
Method in brief: as §1

UCHL5 = molecular target: T5, UCHL5 (UniProt Q9Y5K5)
T5 sequence (whole entry): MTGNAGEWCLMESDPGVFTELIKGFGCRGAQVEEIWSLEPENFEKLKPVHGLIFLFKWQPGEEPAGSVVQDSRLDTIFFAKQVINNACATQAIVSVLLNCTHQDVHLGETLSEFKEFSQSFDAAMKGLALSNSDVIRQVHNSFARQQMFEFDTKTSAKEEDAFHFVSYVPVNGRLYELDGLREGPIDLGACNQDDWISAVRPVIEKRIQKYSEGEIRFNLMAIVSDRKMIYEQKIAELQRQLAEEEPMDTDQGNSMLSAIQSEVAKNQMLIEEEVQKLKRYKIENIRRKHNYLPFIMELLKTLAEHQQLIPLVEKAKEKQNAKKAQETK
Method in brief: as §1

USP10 = USP10 (UniProt Q14694)
Method in brief: as §1

USP15 = molecular target: T6, USP15 (UniProt Q9Y4E8)
T6 sequence (whole entry): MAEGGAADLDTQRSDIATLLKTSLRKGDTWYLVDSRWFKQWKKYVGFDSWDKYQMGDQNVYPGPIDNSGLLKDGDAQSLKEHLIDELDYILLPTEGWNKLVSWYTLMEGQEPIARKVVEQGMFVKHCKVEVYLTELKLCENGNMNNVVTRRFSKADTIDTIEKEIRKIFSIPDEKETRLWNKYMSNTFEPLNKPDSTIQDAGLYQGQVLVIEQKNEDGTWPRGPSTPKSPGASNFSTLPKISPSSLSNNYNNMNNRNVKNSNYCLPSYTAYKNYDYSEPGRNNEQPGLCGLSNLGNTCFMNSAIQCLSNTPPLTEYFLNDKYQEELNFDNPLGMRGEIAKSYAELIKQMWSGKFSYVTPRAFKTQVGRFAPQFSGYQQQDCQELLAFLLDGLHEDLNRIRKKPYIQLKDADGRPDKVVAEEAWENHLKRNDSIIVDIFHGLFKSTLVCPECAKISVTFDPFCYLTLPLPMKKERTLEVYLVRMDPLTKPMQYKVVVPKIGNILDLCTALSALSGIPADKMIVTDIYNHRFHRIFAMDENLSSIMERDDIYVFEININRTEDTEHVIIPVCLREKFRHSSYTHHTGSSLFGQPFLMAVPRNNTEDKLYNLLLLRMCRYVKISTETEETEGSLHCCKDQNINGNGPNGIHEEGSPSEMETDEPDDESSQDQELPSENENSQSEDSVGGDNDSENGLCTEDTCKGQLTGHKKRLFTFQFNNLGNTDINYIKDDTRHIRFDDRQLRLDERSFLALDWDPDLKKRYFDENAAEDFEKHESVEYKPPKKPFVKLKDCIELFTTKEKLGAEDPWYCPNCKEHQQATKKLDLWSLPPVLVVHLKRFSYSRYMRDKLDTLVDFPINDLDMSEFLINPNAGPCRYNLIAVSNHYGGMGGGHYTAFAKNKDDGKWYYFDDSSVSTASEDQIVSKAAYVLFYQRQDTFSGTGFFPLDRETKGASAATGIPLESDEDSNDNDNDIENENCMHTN
Method in brief: as §1

USP16 = USP16 (UniProt Q9Y5T5)
Method in brief: as §1

Measured: log2 ratio of Biotin-Ahx-Ub-VS probe labelling

Sequence of USP10 (Q14694 whole entry): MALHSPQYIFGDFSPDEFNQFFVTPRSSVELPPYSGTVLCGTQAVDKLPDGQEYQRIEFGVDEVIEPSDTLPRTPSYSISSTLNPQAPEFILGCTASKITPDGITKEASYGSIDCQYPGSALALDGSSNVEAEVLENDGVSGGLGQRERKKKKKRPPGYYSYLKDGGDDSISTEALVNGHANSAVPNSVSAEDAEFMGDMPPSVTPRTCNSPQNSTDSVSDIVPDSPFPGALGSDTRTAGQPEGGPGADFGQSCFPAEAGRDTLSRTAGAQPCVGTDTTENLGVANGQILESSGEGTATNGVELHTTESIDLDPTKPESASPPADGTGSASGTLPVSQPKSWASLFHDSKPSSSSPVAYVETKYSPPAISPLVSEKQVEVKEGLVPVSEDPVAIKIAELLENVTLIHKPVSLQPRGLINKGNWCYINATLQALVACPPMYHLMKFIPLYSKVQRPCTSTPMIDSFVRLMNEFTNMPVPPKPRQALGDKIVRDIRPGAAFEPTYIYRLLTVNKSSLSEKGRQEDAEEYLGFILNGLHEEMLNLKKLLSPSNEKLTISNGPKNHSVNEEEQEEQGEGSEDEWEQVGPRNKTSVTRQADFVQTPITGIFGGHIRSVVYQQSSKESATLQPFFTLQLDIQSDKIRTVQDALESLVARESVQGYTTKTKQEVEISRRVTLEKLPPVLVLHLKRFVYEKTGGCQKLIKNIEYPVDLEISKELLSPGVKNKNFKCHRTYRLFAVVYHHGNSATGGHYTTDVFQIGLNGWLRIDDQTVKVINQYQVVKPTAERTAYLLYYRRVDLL
Sequence of USP16 (Q9Y5T5 whole entry, looked up): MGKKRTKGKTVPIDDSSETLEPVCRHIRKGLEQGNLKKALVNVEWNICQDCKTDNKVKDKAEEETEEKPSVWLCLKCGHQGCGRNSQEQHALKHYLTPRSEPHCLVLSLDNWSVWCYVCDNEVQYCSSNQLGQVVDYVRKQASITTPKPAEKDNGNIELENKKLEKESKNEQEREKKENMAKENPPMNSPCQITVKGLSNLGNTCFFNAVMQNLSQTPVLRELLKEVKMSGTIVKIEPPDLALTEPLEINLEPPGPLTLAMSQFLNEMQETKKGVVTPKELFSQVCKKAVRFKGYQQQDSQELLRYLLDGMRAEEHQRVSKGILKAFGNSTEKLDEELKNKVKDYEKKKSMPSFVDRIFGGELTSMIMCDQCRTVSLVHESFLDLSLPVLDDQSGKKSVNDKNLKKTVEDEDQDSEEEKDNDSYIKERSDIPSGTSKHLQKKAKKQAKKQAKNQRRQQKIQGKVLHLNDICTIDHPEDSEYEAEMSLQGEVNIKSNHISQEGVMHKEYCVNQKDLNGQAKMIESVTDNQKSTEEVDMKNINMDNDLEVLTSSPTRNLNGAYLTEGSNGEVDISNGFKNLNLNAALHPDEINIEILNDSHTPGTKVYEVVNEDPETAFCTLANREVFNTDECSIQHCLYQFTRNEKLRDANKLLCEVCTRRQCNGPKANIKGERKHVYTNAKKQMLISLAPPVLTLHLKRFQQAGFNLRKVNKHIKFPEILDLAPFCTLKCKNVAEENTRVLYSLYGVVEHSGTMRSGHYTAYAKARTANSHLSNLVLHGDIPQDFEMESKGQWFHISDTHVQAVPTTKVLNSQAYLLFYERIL
Sequence of UCHL1 (P09936 whole entry, looked up): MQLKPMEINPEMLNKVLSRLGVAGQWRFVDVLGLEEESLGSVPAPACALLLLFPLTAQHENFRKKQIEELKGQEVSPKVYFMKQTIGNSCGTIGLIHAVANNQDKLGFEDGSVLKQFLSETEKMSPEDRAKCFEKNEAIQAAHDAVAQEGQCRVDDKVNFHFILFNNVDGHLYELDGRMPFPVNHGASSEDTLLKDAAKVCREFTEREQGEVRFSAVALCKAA

O=C(CCl)N1CCN(C(=O)N2CCCCC2)CC1
inactive: PRPF8 -0.0826 | PSMD7 -0.335 | UCHL3 -0.528 | UCHL5 -0.96 | USP10 -0.21 | USP15 -0.839 | USP16 0.0515
active: OTUD6B -1.28 | OTUD7B -1.17 | UCHL1 -2.3
